Screen size: about 5,500 compounds; about 2,000 (36%) were called active. Another 18% or so got no clear call; they are omitted. No stated cut-off is given here; in the data, active means normalized growth mostly below about 0.91 (no sharp cut-off); inconclusive means no clear call, values can overlap the other calls; inactive means mostly above about 0.92. This is one part of the list.
Assay: chemical genetic growth profiling, strain panel (AID 1159580);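 further: tested at 20 µM; growth read once vehicle control cultures reached saturation at 30 °C; 1 = growth at the plate median or of vehicle wells; lower values mean less growth of the strain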
Conditions: growth OD

Measured: normalized growth

CC(C)N(C(=O)SCC(Cl)=C(Cl)Cl)C(C)C
inactive: S. cerevisiae deletion strains, locus YAL013W, strain DEP1, hits give low values 1.01 | S. cerevisiae deletion strains, locus YBR021W, strain FUR4, hits give low values 1.01 | S. cerevisiae deletion strains, locus YBR229C, strain ROT2, hits give low values 1.01 | S. cerevisiae deletion strains, locus YCL029C, strain bik1, hits give low values 1.01 | S. cerevisiae deletion strains, locus YDL035C, strain GPR1, hits give low values 1.01 | S. cerevisiae deletion strains, locus YDL074C, strain BRE1, hits give low values 1.04 | S. cerevisiae deletion strains, locus YDL101C, strain DUN1, hits give low values 1.02 | S. cerevisiae deletion strains, locus YDL134C, strain PPH21, hits give low values 1.02 | S. cerevisiae deletion strains, locus YDL185W, strain tfp1, hits give low values 0.999 | S. cerevisiae deletion strains, locus YDL192W, strain arf1, hits give low values 0.998 | S. cerevisiae deletion strains, locus YDR101C, strain arx1, hits give low values 0.998 | S. cerevisiae deletion strains, locus YDR150W, strain NUM1, hits give low values 1.02 | S. cerevisiae deletion strains, locus YDR162C, strain NBP2, hits give low values 1.02 | S. cerevisiae deletion strains, locus YDR318W, strain mcm21, hits give low values 1 | S. cerevisiae deletion strains, locus YDR388W, hits give low values 1 | S. cerevisiae deletion strains, locus YDR502C, strain sam2, hits give low values 1 | S. cerevisiae deletion strains, locus YEL061C, strain CIN8, hits give low values 1.01 | S. cerevisiae deletion strains, locus YER110C, hits give low values 0.998 | S. cerevisiae deletion strains, locus YER155C, strain BEM2, hits give low values 1.02 | S. cerevisiae deletion strains, locus YER167W, strain BCK2, hits give low values 1.03 | S. cerevisiae deletion strains, locus YGL078C, strain dbp3, hits give low values 0.996 | S. cerevisiae deletion strains, locus YGL086W, strain mad1, hits give low values 1.01 | S. cerevisiae deletion strains, locus YGL248W, strain PDE1, hits give low values 1.02 | S. cerevisiae deletion strains, locus YGR078C, strain PAC10, hits give low values 1.02 | S. cerevisiae deletion strains, locus YGR135W, strain pre9, hits give low values 0.995 | S. cerevisiae deletion strains, locus YGR229C, strain SMI1, hits give low values 1.04 | S. cerevisiae deletion strains, locus YGR252W, strain gcn5, hits give low values 0.945 | S. cerevisiae deletion strains, locus YHR030C, strain SLT2, hits give low values 1.02 | S. cerevisiae deletion strains, locus YHR079C, strain IRE1 (second series), hits give low values 1 | S. cerevisiae deletion strains, locus YHR094C, strain hxt1, hits give low values 1.01 | S. cerevisiae deletion strains, locus YHR200W, strain rpn10, hits give low values 1 | S. cerevisiae deletion strains, locus YIL066C, strain RNR3, hits give low values 1.02 | S. cerevisiae deletion strains, locus YIL073C, strain SPO22, hits give low values 1.04 | S. cerevisiae deletion strains, locus YIL125W, strain kgd1, hits give low values 1 | S. cerevisiae deletion strains, locus YIR030C, strain dcg1, hits give low values 1 | S. cerevisiae deletion strains, locus YJL095W, strain BCK1, hits give low values 1.03 | S. cerevisiae deletion strains, locus YJL134W, strain LCB3, hits give low values 1.02 | S. cerevisiae deletion strains, locus YJL168C, strain set2, hits give low values 1 | S. cerevisiae deletion strains, locus YJL187C, strain SWE1 (second series), hits give low values 1.01 | S. cerevisiae deletion strains, locus YJR043C, strain POL32, hits give low values 1.01 | S. cerevisiae deletion strains, locus YJR075W, strain HOC1, hits give low values 1.03 | S. cerevisiae deletion strains, locus YKL009W, strain mrt4, hits give low values 1.01 | S. cerevisiae deletion strains, locus YKL068W, hits give low values 1.01 | S. cerevisiae deletion strains, locus YKL085W, strain MDH1 (second series), hits give low values 1.01 | S. cerevisiae deletion strains, locus YKL085W, strain MDH1, hits give low values 1.01 | S. cerevisiae deletion strains, locus YKL190W, strain CNB1, hits give low values 1.04 | S. cerevisiae deletion strains, locus YKR001C, strain vps1, hits give low values 0.987 | S. cerevisiae deletion strains, locus YLR039C, strain RIC1, hits give low values 0.9 | S. cerevisiae deletion strains, locus YLR058C, strain SHM2, hits give low values 1.01 | S. cerevisiae deletion strains, locus YLR102C, strain apc9, hits give low values 1.01 | S. cerevisiae deletion strains, locus YLR262C, strain YPT6, hits give low values 0.977 | S. cerevisiae deletion strains, locus YLR268W, strain sec22, hits give low values 0.981 | S. cerevisiae deletion strains, locus YLR330W, strain CHS5, hits give low values 1.01 | S. cerevisiae deletion strains, locus YLR342W, strain FKS1 (second series), hits give low values 1.02 | S. cerevisiae deletion strains, locus YLR371W, strain rom2, hits give low values 1 | S. cerevisiae deletion strains, locus YLR418C, strain cdc73, hits give low values 0.996 | S. cerevisiae deletion strains, locus YML016C, strain PPZ1, hits give low values 1.02 | S. cerevisiae deletion strains, locus YML032C, strain rad52, hits give low values 1 | S. cerevisiae deletion strains, locus YML124C, strain tub3, hits give low values 1 | S. cerevisiae deletion strains, locus YMR078C, strain ctf18, hits give low values 1.01 | S. cerevisiae deletion strains, locus YMR223W, strain ubp8, hits give low values 0.998 | S. cerevisiae deletion strains, locus YMR263W, strain SAP30, hits give low values 1.03 | S. cerevisiae deletion strains, locus YMR307W, strain GAS1, hits give low values 1.01 | S. cerevisiae deletion strains, locus YNL067W, strain RPL9B, hits give low values 1.02 | S. cerevisiae deletion strains, locus YNL128W, strain TEP1, hits give low values 1.02 | S. cerevisiae deletion strains, locus YNL153C, strain GIM3, hits give low values 1.01 | S. cerevisiae deletion strains, locus YNL233W, strain BNI4, hits give low values 1.02 | S. cerevisiae deletion strains, locus YNL250W, strain rad50, hits give low values 0.999 | S. cerevisiae deletion strains, locus YNL271C, strain bni1, hits give low values 1 | S. cerevisiae deletion strains, locus YNL298W, strain CLA4, hits give low values 0.986 | S. cerevisiae deletion strains, locus YNL307C, strain MCK1, hits give low values 0.979 | S. cerevisiae deletion strains, locus YNL322C, strain KRE1, hits give low values 1.01 | S. cerevisiae deletion strains, locus YNR052C, strain pop2, hits give low values 1 | S. cerevisiae deletion strains, locus YOL006C, strain TOP1, hits give low values 1.08 | S. cerevisiae deletion strains, locus YOL012C, strain htz1 0.763 | S. cerevisiae deletion strains, locus YOL147C, strain pex11, hits give low values 1 | S. cerevisiae deletion strains, locus YOR061W, strain CKA2, hits give low values 1.02 | S. cerevisiae deletion strains, locus YOR069W, strain VPS5, hits give low values 1.02 | S. cerevisiae deletion strains, locus YOR136W, strain idh2, hits give low values 0.996 | S. cerevisiae deletion strains, locus YOR144C, strain elg1, hits give low values 1.01 | S. cerevisiae deletion strains, locus YOR184W, strain ser1, hits give low values 0.99 | S. cerevisiae deletion strains, locus YOR316C, strain cot1, hits give low values 1.01 | S. cerevisiae deletion strains, locus YPL055C, strain LGE1, hits give low values 1.04 | S. cerevisiae deletion strains, locus YPL241C, strain CIN2, hits give low values 1.02 | S. cerevisiae deletion strains, locus YPR119W, strain clb2, hits give low values 1 | S. cerevisiae deletion strains, locus YPR141C, strain kar3, hits give low values 1 | S. cerevisiae deletion strains, locus YPR163C, strain tif3, hits give low values 0.998 | S. cerevisiae deletion strains, locus YPR167C, strain met16, hits give low values 1.01 | S. cerevisiae deletion strains, strain wtn01, hits give low values 0.998 | S. cerevisiae strains, strain wild type, hits give low values 1.01

— PubChem BioAssay AID1159580 (chemical genetic matrix, 2015)
